# PubChem BioAssay (NCI)
# “And” between values parts separate entries of the source, which are not always exact repeats. Equal entries are not always repeated. About 83,000 compounds went through this panel and 20% of them were active in at least one assay; those are over-represented in the sample as a whole.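 Results are percent growth after 48 hours of single-concentration exposure. 100 means growth as in untreated cells, lower positive values show inhibition; negative values down to -100 show cell death.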 The source made the active and inactive calls. The calls were made as follows: active = growth percent below 10; inactive = the rest.
# System: ACHN renal
# Assay: NCI-60 one-dose screen, 48 h (100 = growth as untreated, 0 = no growth, -100 = all killed)
# Settings: 10 µM unless noted
row,SMILES,growth
1,COc1ccc(CCl)c(C)c1OC,110% (inactive)
2,O=C1c2ccccc2C(c2ccccc2)C1c1ccccc1 (stereo not given),98% (inactive)
3,COc1ccc2oc3c(ccc[n+]3C)c(=O)c2c1,99.1% (inactive)
4,CCc1ccccc1-n1[nH]c(C)c(C=N)c1=O,105% (inactive)
5,C/C=C/C(=O)OCCCCCCCCCCCC,103% (inactive)
6,N#Cc1c[nH]n2ccnc12,112% (inactive)
7,CCCCCc1cc[n+](CC(=O)c2ccccc2)cc1,102% (inactive)
8,O=[N+]([O-])c1ccc(N2CCN=N2)cc1,64.9% (inactive)
9,CCOc1ccc(/C=C\C(=O)O)cc1,109% (inactive)
10,O=C(c1ccc(Cl)cc1)C1C(c2ccccc2)C1[N+](=O)[O-] (stereo not given),111% (inactive)
11,CNc1ccc(O)cc1,92.6% (inactive) and 112% (inactive)
12,O=C1c2cccnc2-c2ncccc21,112% [100 µM] (inactive)
13,Cc1c(Cl)cc(Cl)c(N)c1Cl,115% (inactive)
14,Cc1cc(NC(=O)NC(=O)c2ccccc2N(C)C)ccc1Oc1ncc(Br)cn1,-17% (active) and 56.7% (inactive)
15,CC(C)(C)C1=CC(=O)C(C(C)(C)C)=CC1=O,94.5% (inactive) and 114% (inactive)
16,OCc1ccccc1F,6.49% (active)
17,O=C(O)C1CSCN1 (stereo not given),101% (inactive) and 97.9% (inactive)
18,O=[N+]([O-])c1cccc(N=Cc2ccccc2)c1,102% (inactive)
19,Cc1cc(O)c(C(C)C)cc1N=O,95% (inactive) and 91.5% (inactive)
20,CS(=O)(=O)OCC1NC(=O)C(COS(C)(=O)=O)NC1=O (stereo not given),93.7% (inactive) and 85.9% (inactive)
21,CCCC(=O)Oc1ccc2ccccc2c1,99% (inactive)
22,O=C(O)c1cccc(Br)c1,107% (inactive) and 108% (inactive)

# System: CAKI-1 renal
# Assay: as above
# Settings: 10 µM unless noted
row,SMILES,growth
1,COc1ccc(COC=O)cc1,102% (inactive)
2,O=[N+]([O-])c1ccc(N/N=C/C2CCCCCC2)c([N+](=O)[O-])c1,74.2% (inactive)
3,COC(=O)C(Cc1cn(C(C)=O)c2ccccc12)P(=O)(OC)OC (stereo not given),102% (inactive)
4,CCOCCC(=O)O,102% (inactive)
5,Cc1ccc(N)cc1S(=O)(=O)O,96.8% (inactive) and 106% (inactive)
6,CCOC(=O)c1ccc(C(=N)N)cc1,97.6% (inactive)
7,Cc1cc(-c2ccc(N=Nc3c(C)nn(-c4ccc(S(=O)(=O)O)cc4)c3O)c(C)c2)ccc1N=Nc1ccc(O)c(C(=O)O)c1,100% (inactive)
8,CC(=O)c1cccc(OC(=O)c2ccccc2)c1,91.1% (inactive)
9,O=C(O)/C=C/C=C/c1ccccc1,98.9% (inactive) and 101% (inactive)
10,CCOC(=N)c1ccc(C(=N)OCC)cc1,99% (inactive)
11,CN(C)C(=N)N=C(N)N,115% (inactive)
12,N=C(N=C(N)N)N1CCOCC1,94.8% (inactive) and 103% (inactive)
13,COc1cc([C@@H]2c3cc4c(cc3[C@H](O)[C@H]3COC(=O)[C@@H]23)OCO4)cc(OC)c1OC,22.9% (inactive) and 8.72% (active)
14,O=C1C=CC(=O)N1Cc1ccco1,40% (inactive)
15,S=c1ccc2ccccc2[nH]1,96.5% (inactive)
16,Clc1ccc(/C=C/c2ccc3ccccc3n2)cc1,47.7% (inactive) and 68% (inactive) and 84.7% (inactive)
17,COc1ccc(CCl)c(C)c1OC,101% (inactive)
18,O=C1c2ccccc2C(c2ccccc2)C1c1ccccc1 (stereo not given),72.3% (inactive)
19,COc1ccc2oc3c(ccc[n+]3C)c(=O)c2c1,98.2% (inactive)

row,SMILES,growth
1,CCc1ccccc1-n1[nH]c(C)c(C=N)c1=O,97.3% (inactive)
2,C/C=C/C(=O)OCCCCCCCCCCCC,101% (inactive)
3,N#Cc1c[nH]n2ccnc12,104% (inactive)
4,CCCCCc1cc[n+](CC(=O)c2ccccc2)cc1,98.7% (inactive)
5,O=[N+]([O-])c1ccc(N2CCN=N2)cc1,79.4% (inactive)
6,CCOc1ccc(/C=C\C(=O)O)cc1,113% (inactive)
7,O=C(c1ccc(Cl)cc1)C1C(c2ccccc2)C1[N+](=O)[O-] (stereo not given),99.1% (inactive)
8,CNc1ccc(O)cc1,105% (inactive) and 104% (inactive)
9,O=C1c2cccnc2-c2ncccc21,103% [100 µM] (inactive)
10,Cc1c(Cl)cc(Cl)c(N)c1Cl,88.7% (inactive)
11,Cc1cc(NC(=O)NC(=O)c2ccccc2N(C)C)ccc1Oc1ncc(Br)cn1,25.9% (inactive) and 38.2% (inactive)
12,CC(C)(C)C1=CC(=O)C(C(C)(C)C)=CC1=O,90.7% (inactive)
13,OCc1ccccc1F,18.7% (inactive)
14,O=C(O)C1CSCN1 (stereo not given),92.9% (inactive) and 91.4% (inactive)
15,O=[N+]([O-])c1cccc(N=Cc2ccccc2)c1,88.1% (inactive)
16,Cc1cc(O)c(C(C)C)cc1N=O,104% (inactive) and 107% (inactive)
17,CS(=O)(=O)OCC1NC(=O)C(COS(C)(=O)=O)NC1=O (stereo not given),97% (inactive) and 91.3% (inactive)
18,CCCC(=O)Oc1ccc2ccccc2c1,103% (inactive)
19,O=C(O)c1cccc(Br)c1,102% (inactive) and 99% (inactive)
